From PubChem BioAssay AID1159580 (chemical genetic matrix, 2015)
Screen size: about 5,500 compounds; about 2,000 (36%) were called active. Roughly 18% stayed inconclusive and do not appear here. No stated cut-off is given here; in the data, active means normalized growth mostly below about 0.91 (no sharp cut-off); inconclusive means no clear call, values can overlap the other calls; inactive means mostly above about 0.92. The list shows a part of the results.

Assay: chemical genetic growth profiling, strain panel (AID 1159580);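 further: tested at 20 µM; growth read once vehicle control cultures reached saturation at 30 °C; 1 = growth at the plate median or of vehicle wells; lower values mean less growth of the strain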
Conditions: growth OD
[1] = S. cerevisiae deletion strains, locus YDL101C, strain DUN1, hits give low values
[2] = S. cerevisiae deletion strains, locus YHR030C, strain SLT2, hits give low values

Measured: normalized growth

Cn1c2c(c3ccccc31)/C(=N\OC(=O)c1ccc(Cl)cc1Cl)CCC2
inactive: S. cerevisiae deletion strains, locus YAL013W, strain DEP1, hits give low values 1.01 | S. cerevisiae deletion strains, locus YBR229C, strain ROT2, hits give low values 1.03 | [1] 1.02 | S. cerevisiae deletion strains, locus YDL134C, strain PPH21, hits give low values 1.02 | S. cerevisiae deletion strains, locus YDR150W, strain NUM1, hits give low values 1.04 | S. cerevisiae deletion strains, locus YEL061C, strain CIN8, hits give low values 0.957 | S. cerevisiae deletion strains, locus YGR078C, strain PAC10, hits give low values 1.03 | S. cerevisiae deletion strains, locus YGR229C, strain SMI1, hits give low values 1.02 | [2] 1.07 | S. cerevisiae deletion strains, locus YHR087W, strain rtc3, hits give low values 0.986 | S. cerevisiae deletion strains, locus YJL187C, strain SWE1, hits give low values 1.01 | S. cerevisiae deletion strains, locus YJR043C, strain POL32, hits give low values 1.02 | S. cerevisiae deletion strains, locus YJR075W, strain HOC1, hits give low values 1.01 | S. cerevisiae deletion strains, locus YKL190W, strain CNB1, hits give low values 1.01 | S. cerevisiae deletion strains, locus YLR039C, strain RIC1, hits give low values 1.01 | S. cerevisiae deletion strains, locus YLR058C, strain SHM2 (second series), hits give low values 1.02 | S. cerevisiae deletion strains, locus YLR085C, strain ARP6, hits give low values 0.977 | S. cerevisiae deletion strains, locus YLR262C, strain YPT6, hits give low values 1.15 | S. cerevisiae deletion strains, locus YML094W, strain GIM5, hits give low values 1 | S. cerevisiae deletion strains, locus YMR219W, strain ESC1, hits give low values 1 | S. cerevisiae deletion strains, locus YMR263W, strain SAP30, hits give low values 0.986 | S. cerevisiae deletion strains, locus YNL128W, strain TEP1, hits give low values 1.01 | S. cerevisiae deletion strains, locus YNL153C, strain GIM3, hits give low values 1.04 | S. cerevisiae deletion strains, locus YNL298W, strain CLA4 (second series), hits give low values 1.01 | S. cerevisiae deletion strains, locus YNL322C, strain KRE1, hits give low values 1.01 | S. cerevisiae deletion strains, locus YNR030W, strain Alg12, hits give low values 1.03 | S. cerevisiae deletion strains, locus YPL055C, strain LGE1, hits give low values 0.982 | S. cerevisiae deletion strains, locus YPL241C, strain CIN2, hits give low values 0.98 | S. cerevisiae deletion strains, locus YPR135W, strain CTF4, hits give low values 1.11 | S. cerevisiae strains, strain wild type, hits give low values 1.02

O=C(O/N=C1/CCCc2[nH]c3ccccc3c21)C1CCCCC1
inactive: S. cerevisiae deletion strains, locus YAR019C, strain CDC15, hits give low values 0.972 | S. cerevisiae deletion strains, locus YBL105C, strain PKC1, hits give low values 0.959 | S. cerevisiae deletion strains, locus YBR135W, strain CKS1, hits give low values 0.964 | S. cerevisiae deletion strains, locus YBR136W, strain MEC1, hits give low values 0.947 | S. cerevisiae deletion strains, locus YBR160W, strain CDC28, hits give low values 0.962 | S. cerevisiae deletion strains, locus YDL017W, strain CDC7, hits give low values 0.955 | S. cerevisiae deletion strains, locus YDL028C, strain MPS1, hits give low values 0.962 | [1] 0.973 | S. cerevisiae deletion strains, locus YDL108W, strain KIN28, hits give low values 0.931 | S. cerevisiae deletion strains, locus YDL132W, strain cdc53, hits give low values 0.97 | S. cerevisiae deletion strains, locus YDL214C, strain PRR2, hits give low values 0.881 | S. cerevisiae deletion strains, locus YDR052C, strain DBF4, hits give low values 0.971 | S. cerevisiae deletion strains, locus YDR054C, strain cdc34, hits give low values 0.951 | S. cerevisiae deletion strains, locus YDR226W, strain ADK1, hits give low values 0.962 | S. cerevisiae deletion strains, locus YDR477W, strain SNF1, hits give low values 0.905 | S. cerevisiae deletion strains, locus YER123W, strain YCK3, hits give low values 0.821 | S. cerevisiae deletion strains, locus YER133W, strain GLC7, hits give low values 0.888 | S. cerevisiae deletion strains, locus YFL009W, strain cdc4, hits give low values 0.973 | S. cerevisiae deletion strains, locus YFL029C, strain CAK1, hits give low values 0.966 | S. cerevisiae deletion strains, locus YFR003C, strain YPI1, hits give low values 0.961 | S. cerevisiae deletion strains, locus YFR019W, strain FAB1, hits give low values 0.918 | S. cerevisiae deletion strains, locus YFR028C, strain CDC14, hits give low values 0.975 | S. cerevisiae deletion strains, locus YGR040W, strain KSS1, hits give low values 0.856 | S. cerevisiae deletion strains, locus YGR052W, strain FMP48, hits give low values 0.914 | S. cerevisiae deletion strains, locus YGR092W, strain DBF2, hits give low values 0.845 | [2] 0.971 | S. cerevisiae deletion strains, locus YHR079C, strain IRE1, hits give low values 0.963 | S. cerevisiae deletion strains, locus YHR082C, strain KSP1, hits give low values 0.899 | S. cerevisiae deletion strains, locus YHR205W, strain SCH9, hits give low values 0.873 | S. cerevisiae deletion strains, locus YIL147C, strain SLN1, hits give low values 0.962 | S. cerevisiae deletion strains, locus YJL095W, strain BCK1, hits give low values 0.942 | S. cerevisiae deletion strains, locus YJL128C, strain PBS2, hits give low values 0.935 | S. cerevisiae deletion strains, locus YJL157C, strain FAR1, hits give low values 0.884 | S. cerevisiae deletion strains, locus YJR016C, strain ILV3, hits give low values 0.951 | S. cerevisiae deletion strains, locus YJR066W, strain TOR1 (second series), hits give low values 0.902 | S. cerevisiae deletion strains, locus YJR066W, strain TOR1, hits give low values 0.895 | S. cerevisiae deletion strains, locus YKL048C, strain ELM1, hits give low values 0.925 | S. cerevisiae deletion strains, locus YKL067W, strain YNK1, hits give low values 0.909 | S. cerevisiae deletion strains, locus YKL101W, strain HSL1, hits give low values 0.878 | S. cerevisiae deletion strains, locus YKL193C, strain SDS22, hits give low values 0.97 | S. cerevisiae deletion strains, locus YKL203C, strain TOR2, hits give low values 0.931 | S. cerevisiae deletion strains, locus YLR113W, strain HOG1, hits give low values 0.966 | S. cerevisiae deletion strains, locus YLR133W, strain CKI1, hits give low values 0.9 | S. cerevisiae deletion strains, locus YLR403W, strain SFP1, hits give low values 0.903 | S. cerevisiae deletion strains, locus YML070W, strain DAK1, hits give low values 0.846 | S. cerevisiae deletion strains, locus YMR001C, strain CDC5, hits give low values 0.966 | S. cerevisiae deletion strains, locus YMR205C, strain PFK2 (second series), hits give low values 0.895 | S. cerevisiae deletion strains, locus YMR277W, strain FCP1, hits give low values 0.956 | S. cerevisiae deletion strains, locus YNL006W, strain LST8, hits give low values 0.992 | S. cerevisiae deletion strains, locus YNL020C, strain ARK1, hits give low values 0.872 | S. cerevisiae deletion strains, locus YNL161W, strain CBK1, hits give low values 0.963 | S. cerevisiae deletion strains, locus YNL183C, strain NPR1, hits give low values 0.896 | S. cerevisiae deletion strains, locus YNL207W, strain RIO2, hits give low values 0.959 | S. cerevisiae deletion strains, locus YNL222W, strain SSU72, hits give low values 0.967 | S. cerevisiae deletion strains, locus YNL307C, strain MCK1 (second series), hits give low values 0.911 | S. cerevisiae deletion strains, locus YOL078W, strain AVO1, hits give low values 0.963 | S. cerevisiae deletion strains, locus YOL136C, strain PFK27, hits give low values 0.857 | S. cerevisiae deletion strains, locus YOR061W, strain CKA2, hits give low values 0.845 | S. cerevisiae deletion strains, locus YOR119C, strain RIO1, hits give low values 0.948 | S. cerevisiae deletion strains, locus YOR231W, strain MKK1, hits give low values 0.951 | S. cerevisiae deletion strains, locus YOR329C, strain SCD5, hits give low values 0.972 | S. cerevisiae deletion strains, locus YPL031C, strain PHO85, hits give low values 0.894 | S. cerevisiae deletion strains, locus YPL153C, strain RAD53, hits give low values 0.887 | S. cerevisiae deletion strains, locus YPL204W, strain HRR25, hits give low values 0.908 | S. cerevisiae deletion strains, locus YPL209C, strain IPL1, hits give low values 0.965 | S. cerevisiae deletion strains, locus YPL256C, strain CLN2, hits give low values 0.933 | S. cerevisiae deletion strains, locus YPR025C, strain CCL1, hits give low values 0.961 | S. cerevisiae deletion strains, locus YPR106W, strain ISR1, hits give low values 0.962 | S. cerevisiae deletion strains, locus YPR111W, strain DBF20, hits give low values 0.969 | S. cerevisiae deletion strains, strain NNK1, hits give low values 0.967 | S. cerevisiae deletion strains, strain TSCII, hits give low values 0.967
